SMILES strings stand for the structures. About 83,000 compounds went through this panel and 20% of them were active in at least one assay; those are over-represented in the sample as a whole.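 Activity criterion: percent growth below 10, measured after cells in 96-well plates were exposed to a single compound concentration for 48 hours.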 Values without a mark were called inactive. The source made the active and inactive calls.

Holding throughout (test): NCI-60 one-dose screen, 48 h (100 = growth as untreated, 0 = no growth, -100 = all killed)
In test [1] the test system is K-562 leukemia. The settings on record: 10 µM unless noted.
Test [2] concerns MALME-3M melanoma. The settings on record: 10 µM unless noted.
The subject of test [3] is RXF 393 renal. The note with it: 10 µM unless noted.
For test [4], the system named is SF-295 CNS. The note with it: 10 µM unless noted.
Test [5] deals with UACC-257 melanoma. The note with it: 10 µM unless noted.
The subject of test [6] is HCT-15 colon. The note with it: 10 µM.
The subject of test [7] is UACC-62 melanoma. The note with it: 10 µM unless noted.
The test system of test [8] is LOX IMVI melanoma. The note with it: 10 µM unless noted.
Test [9] has as its system SK-MEL-2 melanoma. The note with it: 10 µM unless noted.
In test [10] the test system is TK-10 renal. The settings on record: 10 µM unless noted.
In test [11] the test system is ACHN renal. The note with it: 10 µM unless noted.
Test [12] deals with A498 renal. The note with it: 10 µM unless noted.
Test [13] deals with HL-60(TB) leukemia. The note with it: 10 µM unless noted.
The test system of test [14] is MOLT-4 leukemia. The settings on record: 10 µM.
Test [15] has as its system OVCAR-8 ovarian. The settings on record: 10 µM unless noted.
The test system of test [16] is OVCAR-4 ovarian. The settings on record: 10 µM unless noted.
The subject of test [17] is NCI/ADR-RES ovarian. The settings on record: 10 µM unless noted.
The subject of test [18] is T-47D breast. The note with it: 10 µM unless noted.
The test system of test [19] is BT-549 breast. The note with it: 10 µM.
For test [20], the system named is HCC-2998 colon. The settings on record: 10 µM unless noted.

Take `CC1(C)N=C(N)N=C(N)N1c1ccc(CCCCc2ccc(Cl)cc2S(=O)(=O)F)c(Cl)c1`: the growth in test [1] was 14.5%; in test [2], 39.3%; in test [3], 29.6%; in test [4] it was 22.9%; in [5] it was 10.1%; in test [6] it was 22.4%. Moreover, the growth in test [7] is 22.5%; in [8] it was 13.3%; in [9], 38.3%; in test [10], 30.3%; in test [11], 18.7%; in test [12], 54.7%. The growth in test [13] was 15.5%; in test [14] it was 28.7%; in [15], 15.2%; in test [16], 50.3%; in test [17] it was 53.3%; in [18] it was 28.6%. Besides, the growth in [19] was 37%; in [20] it was 32%.

On to `Cc1ccc(N)cc1[As]=[As]c1cc(N)ccc1C` (stereo unspecified), for which the growth was -5.72% (active) in [1]; -90.7% (active) in [2]; 73.2% in test [4]; -97.3% (active) in [5]; -68.5% (active) in test [6]; -90.4% (active) in test [7]. Also, the growth in test [8] was -56.9% (active); in test [11], -91.6% (active); in test [12], -26.3% (active); in test [13], -43.9% (active); in [14] it was -29.9% (active); in test [15] it was -95.3% (active). In addition, the growth in [16] is -83.1% (active); in test [17], 53.8%; in test [18] it was -41.9% (active); in test [19], -93.6% (active); in test [20], -73.8% (active).

With `CCC(C)/C=C(C)/C=C/C(=O)c1c(O)c(-c2ccc(O)cc2)c[nH]c1=O` (stereo unspecified), the growth in test [1] is 39.2%; in test [2], 75%; in test [3], 52.3%; in [4] it was 57.5%; in test [5], 55.8%; in [6] it was 38.8%. The growth in test [7] is 48.8%; in test [8], 40.2%; in [9], 89.1%; in test [10] it was 27.3%; in [11], 50.5%; in test [12] it was 47.6%. Further, the growth is 36% in test [13]; 29.4% in test [14]; 51.2% in [15]; 33.5% in test [17]; 48.6% in test [18]; 38.3% in [19]. The growth in [20] is 47.5%.

Regarding `CC1(C)N=C(N)N=C(N)N1c1ccc(OCCCCOc2ccc(S(=O)(=O)F)cc2)c(Cl)c1`, the growth is 16.8% in test [1]; 45.9% in [2]; 27.9% in [3]; 16.3% in test [4]; 32.8% in test [6]; 17.2% in test [7]. Further, the growth is 14.7% in test [8]; 38.6% in test [9]; 11.3% in test [10]; 25.2% in [11]; 29.3% in test [12]; 19.3% in test [13]. Further, the growth in [14] is 26.7%; in test [15], 13.5%; in [16] it was 57%; in test [17], 103%; in test [18], 25.9%; in [19] it was 28.8%. Besides, the growth in [20] is 32.4%.

Consider `O=CN1N=C(c2ccccc2)CC1c1sc(N(CCCl)CCCl)nc1Cl` (stereo unspecified), for which the growth is 78.1% in test [1]; 111% in [2]; 108% in test [3]; 94.8% in [4]; 97.4% in test [5]; 92.8% in [6]. For the same compound, the growth in [7] was 67.5%; in test [8], 98.6%; in test [9] it was 77.2%; in test [10] it was 121%; in test [11] it was 90.9%; in [12], 123%. The growth in test [13] was 94%; in test [14], 85.6%; in test [15], 91%; in test [16], 96.2%; in test [17] it was 93.6%; in test [18], 83%. Also, the growth is 95.3% in test [19] and 103% in test [20].

For the compound `COC1=CC(=O)OC(CCc2ccc3c(c2)OCO3)C1` (stereo unspecified), the growth in test [1] is 122%; in [2], 136%; in [3], 70.2%; in test [4], 116%; in test [5], 97.8%; in test [6], 103%. For the same compound, the growth was 107% in test [7]; 98.5% in [8]; 97.4% in test [9]; 102% in test [10]; 107% in [11]; 101% in test [12]. In addition, the growth in test [13] was 113%; in [14] it was 121%; in test [15] it was 96.1%; in test [16] it was 106%; in [17] it was 120%; in test [18], 94.7%. Further, the results for the growth in test [19] and in test [20] were 92.5% and 132%, respectively.

On to `CCC(CO)NC1CCCCC1` (stereo unspecified), for which the growth in test [1] is 16.6%; in [2] it was 86.1%; in test [3], 45%; in test [4], 113%; in test [5] it was 89.9%; in [6] it was 76.4%. Further, the growth in test [7] is 91.9%; in [8], 27.9%; in test [9], 81.2%; in test [10], 70.8%; in test [11], 84.7%; in test [12], 71.6%. Also, the growth is 60.9% in test [13]; 88% in test [14]; 78.9% in test [15]; 89% in test [16]; 80.9% in test [17]; 108% in [19]. For the same compound, the growth in test [20] was 86.4%.

Consider `CC(/C=N/N=C(N)N)=N/N=C(N)N`, for which the growth in test [1] was 82.1%; in [4], 93.6%; in test [5], 113%; in test [6] it was 98%; in test [7] it was 93.6%; in test [8], 88.9%. Further, the growth in test [9] is 14.8%; in test [10] it was 74.2%; in test [11] it was 94.5%; in test [12], 90.2%; in test [13] it was 84.5%; in [14], 101%. The growth in test [15] is 77.8%; in test [16], 91.9%; in test [17], 74.3%; in test [18], 60.1%; in [20] it was -14.8% (active).

The record behind these values is PubChem BioAssay (NCI).
